TRPV1 potentiator – enhances activation of the human vanilloid receptor TRPV1. potentiation, % at 8.33 µM. Q8NER1. AID 540277. TRPV1-expressing cells, Fluo-8 calcium influx, capsaicin EC20 potentiation. actives 0.02% (n = 320,000); in the data active means potentiation above about 80%; inconclusive means between about 30% and that limit
Target sequence (Q8NER1 whole entry, looked up): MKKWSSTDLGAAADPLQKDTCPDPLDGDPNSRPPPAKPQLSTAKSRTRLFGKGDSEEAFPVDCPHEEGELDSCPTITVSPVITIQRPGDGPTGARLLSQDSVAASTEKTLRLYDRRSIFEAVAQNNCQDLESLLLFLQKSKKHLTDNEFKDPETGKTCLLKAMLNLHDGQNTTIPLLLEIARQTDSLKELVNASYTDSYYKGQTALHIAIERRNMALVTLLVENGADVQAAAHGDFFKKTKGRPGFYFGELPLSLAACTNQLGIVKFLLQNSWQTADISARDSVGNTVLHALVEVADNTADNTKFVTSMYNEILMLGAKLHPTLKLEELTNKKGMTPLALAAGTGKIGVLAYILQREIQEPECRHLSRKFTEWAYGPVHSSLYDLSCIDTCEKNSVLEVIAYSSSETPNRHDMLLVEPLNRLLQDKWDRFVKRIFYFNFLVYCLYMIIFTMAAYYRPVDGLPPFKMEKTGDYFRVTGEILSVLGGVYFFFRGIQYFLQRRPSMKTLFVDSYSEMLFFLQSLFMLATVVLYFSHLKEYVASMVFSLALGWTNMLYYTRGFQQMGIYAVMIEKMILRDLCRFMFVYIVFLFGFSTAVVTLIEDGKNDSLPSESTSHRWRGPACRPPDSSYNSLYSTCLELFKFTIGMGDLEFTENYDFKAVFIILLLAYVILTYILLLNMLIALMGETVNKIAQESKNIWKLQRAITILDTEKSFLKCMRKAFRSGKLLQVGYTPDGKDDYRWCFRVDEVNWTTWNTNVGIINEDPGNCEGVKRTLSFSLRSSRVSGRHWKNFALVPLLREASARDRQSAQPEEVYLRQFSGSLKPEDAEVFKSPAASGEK
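Cells expressing TRPV1 were dye-loaded with Fluo-8 and read kinetically: 10 s baseline, 3 min after compound (agonist portion), then 2 min after EC20 capsaicin (allosteric enhancer portion). Calcium-bound dye fluorescence at 480/520 nm.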
D1 agonist – agonists of human D1 dopamine receptor | P21728 | HEK293 T-REx D1 cells, calcium flux, agonist mode | actives 1% (n = 360,000) | activation, % at 2 µM; in the data active means activation above about 30%
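Agonism was scored from calcium flux recorded over 180 s (1 read/s) after pintool compound addition, following a 10-cycle baseline. Cells were inducible force-coupled HEK293 TREx D1, plated overnight at 30 C and loaded with no-wash calcium dye.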
TRPV1 ag – human TRPV1 agonism; activation, % at 8.33 µM; Q8NER1; AID 540275; actives 0.19% (n = 320,000); TRPV1-expressing cells, Fluo-8 calcium influx, agonist mode; in the data active means activation above about 80%; inconclusive means between about 30% and that limit
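TRPV1-expressing cells were cultured overnight at 35.5C and loaded with Fluo-8 calcium dye for 40 to 90 min at room temperature. After a 10 s baseline, compound was added and calcium influx was read kinetically for 3 min (ex 480/em 520 nm).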
D1 antag – human D1 dopamine receptor antagonism. HEK293 TREx D1 cells, calcium flux, dopamine EC80; stronger effect = lower value. activity change, negative = inhibition, % at 10 µM. actives 3.2% (n = 360,000); in the data active means activity change below about -30%
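Cells carrying a force-coupled, tetracycline-inducible human D1 receptor report calcium flux. Each well gets a 10 s baseline, compound with 180 s monitoring, then an EC80 dopamine stimulus with a second 180 s kinetic read.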
D1 potentiator – potentiators of human D1 dopamine receptor; P21728; HEK293 TREx D1 cells, calcium flux, dopamine EC20 potentiation; potentiation, % at 10 µM; actives 0.036% (n = 360,000); in the data active means potentiation above about 30%
Of the large screens only hits and unclear results are named; the others gave an inactive call; ! = not active in a repeat. This is a sample that favours compounds with a hit; in the whole collection about 4.2% have one here.

O=C(O)CCC(=O)N1CCN(c2nc3ccccc3s2)CC1	D1 antag -69
Cc1cc(Cl)c(OCCOCCN2CCC(C)CC2)c(Br)c1	D1 agonist 34
Cc1ccsc1CN(C(=O)COc1cccc(C)c1C)C1CCS(=O)(=O)C1 (stereo not given)	none (no result: TRPV1 potentiator, TRPV1 ag)
COc1ccccc1C1=CC(=O)C[C@H](c2ccc(Cl)cc2)C1	D1 antag -36
O=C(CSc1c2c(nc3cc(Cl)ccc13)CCCC2)N1CCN(c2ccccc2F)CC1	none (no result: TRPV1 potentiator, TRPV1 ag)
COc1cc(Cl)c(C)cc1NS(=O)(=O)c1c(C)nc2sccn2c1=O	D1 antag -44 (no result: TRPV1 potentiator, TRPV1 ag)
O=C(OCC1CCCO1)c1ccc2c(c1)N(Cc1ccccc1F)C(=O)c1ccccc1S2(=O)=O (stereo not given)	none (no result: TRPV1 potentiator, TRPV1 ag)
Cc1ccc(C(=O)NCCc2ccccc2)cc1	TRPV1 ag 84
CC(Oc1ccc(F)cc1)c1ccnc2nc(/N=C/N(C)C)nn12 (stereo not given)	none
O=C(Nc1ccccc1)c1cccc2c(=O)c3c([nH]c12)CCCC3	none (no result: TRPV1 potentiator, TRPV1 ag)
CCCSc1nnc(-c2cnn(-c3ccccc3)c2-n2cccc2)n1C	D1 agonist 36
COc1ccccc1-c1nn(CCC(=O)Nc2ccccc2)c2nc(C)cc(C)c12	none (no result: TRPV1 potentiator, TRPV1 ag)
COc1cccc2cc(C(=O)NCCc3ccccc3)oc12	D1 agonist 57, D1 antag -34
CCOC(=O)c1cccc(NC(=O)C2CCN(S(=O)(=O)c3ccc4c(c3)oc(=O)n4C)CC2)c1	none (no result: TRPV1 potentiator, TRPV1 ag)
COc1ccccc1OCc1cc(C(=O)N2CCCC(OCc3cccnc3)C2)no1 (stereo not given)	D1 antag -36
C/C=C\C=C/C(=O)Nc1cccc(C2=NOC3(C2)C[C@@H](C(N)=O)N(C(=O)c2ccc(Cl)cc2)C3)c1 (stereo not given in full)	D1 antag -30.0
CCOc1ccccc1NC(=O)COn1nnc2ccc(Cl)cc21	D1 agonist 30
CCCSc1nnc(NC(=O)c2sc3nc(-c4cccs4)ccc3c2N)s1	D1 agonist 43
c1ccc(CN(Cc2ccccc2)Cc2nnc(-c3cc4ccccc4[nH]3)o2)cc1	none (no result: TRPV1 potentiator, TRPV1 ag)
CCN(CC)C(=O)C1CCCN(C/C=C/c2ccccc2[N+](=O)[O-])C1 (stereo not given)	D1 antag -62
COc1ccc(OC(=O)c2cccnc2)cc1	none
CCN1CCN(Cc2c(O)ccc3c(=O)c(Oc4ccccc4C(C)C)c(C(F)(F)F)oc23)CC1	none (no result: TRPV1 potentiator, TRPV1 ag)
Cc1cc(N2CCN(C)CC2)ccc1NC(=O)c1ccc(-c2ccc(Cl)cc2)o1	D1 antag -62
O=C(COC(=O)CC1CCCC1)Nc1cccc(F)c1	TRPV1 ag inconclusive, D1 antag -31
CCOc1cc(S(=O)(=O)Nc2ncn[nH]2)ccc1Br	D1 antag -52
Cc1ccc(-n2c(=O)c3sc4ccccc4c3n(CC(=O)NC3CCCC3)c2=O)cc1C	D1 antag -44.7 (no result: TRPV1 potentiator, TRPV1 ag)
O=C(NCc1ccccc1C(F)(F)F)C1CC(c2cccc(F)c2)=NO1 (stereo not given)	D1 antag -91
CCCNc1nc(NCc2ccccc2OC)c2cnn(C)c2n1	none (no result: TRPV1 potentiator, TRPV1 ag)
CCc1ccc(NC(=S)N2CCN(c3cccc(OC)c3)CC2)cc1	TRPV1 ag inconclusive, D1 antag -31.3
COc1ccccc1CCN1CCCC(CN(C)C(=O)c2ccoc2)C1 (stereo not given)	none
CCN(C(=O)c1ccccc1)c1ccc([N+](=O)[O-])cc1	none
COc1ccc(/C(C)=N/NC(=O)c2nnn(-c3nonc3N)c2-c2cccs2)cc1	D1 agonist 56.6
CN(C(=O)COC(=O)CSc1ccc([N+](=O)[O-])cc1)c1ccccc1	D1 antag -47 (no result: D1 potentiator)
Cc1cc(C)c([N+](=O)[O-])cc1-c1ccc(/C=N/c2c(-c3ccco3)nc3ccccn23)o1	D1 antag -50
COc1ccc(OC)c(CCNC(=O)c2csc3c2CCCCC3)c1	none (no result: TRPV1 potentiator, TRPV1 ag)
COc1ccc(-c2csc(NC(C)=O)n2)cc1OC	none
CCOc1ccc(NC(=O)CC2C(=O)N(c3cccc(C)c3)C(=O)N2CCC2=CCCCC2)cc1 (stereo not given)	none (no result: TRPV1 potentiator, TRPV1 ag)
CC(C)Cc1ccc(C(C)C(=O)OCC(=O)c2c[nH]c3ccccc23)cc1 (stereo not given)	D1 agonist 37.5
CCc1ccc(OCC(=O)Nc2c(C(=O)c3ccccc3)oc3ccccc23)cc1	none (no result: TRPV1 potentiator, TRPV1 ag)
CCc1cccc(C)c1NC(=O)Cn1nnc(-c2nc(-c3ccccc3F)no2)c1N	none (no result: TRPV1 potentiator, TRPV1 ag)
COc1cc(OC)c(NC(=O)c2c(N3CCCC3=O)c3cc(C)ccc3n2C)cc1Cl	D1 antag -88 (no result: TRPV1 potentiator, TRPV1 ag)
CCc1c(C)nc2nc(-c3ccccc3)nn2c1NCc1ccc(C)cc1	none (no result: TRPV1 potentiator, TRPV1 ag)
CC(C)c1ccc(/C=C2\SC(=S)N(CC(=O)NCCCN3CCOCC3)C2=O)cc1	D1 antag -35
CCOc1ccc(C(=O)NCCC(=O)N2CCC3(CC2)NCCc2[nH]cnc23)cc1OCC	D1 antag -63
CN(C)S(=O)(=O)N1CCN(c2cc(Cl)ccc2Cl)CC1	D1 agonist 40.1
Cc1ccc(CN2c3ccccc3S(=O)(=O)c3ccccc32)cc1	none (no result: TRPV1 potentiator, TRPV1 ag)
COC(/C=C/Nc1ccc(OC)cc1)=C(C#N)C#N	none
COc1ccc(Br)cc1CNC(=O)CN1CCSc2ccccc21	none (no result: TRPV1 potentiator, TRPV1 ag)
O=[N+]([O-])c1ccc2c(c1)C(N1CCOCC1)/C(=C/COc1ccc(F)cc1)O2 (stereo not given)	none
COc1ccc(-c2cc(C(F)(F)F)c3c(n2)sc2c(O)cc(=O)[nH]c23)c(OC)c1	D1 agonist 42
CCOc1ccc(NC(=O)Cn2c(=O)c(CNc3ccc(CC)cc3)cc3cc4c(cc32)OCO4)cc1	none (no result: TRPV1 potentiator, TRPV1 ag)
CC(C)c1ccc(CNc2c([N+](=O)[O-])c(=O)oc3ccccc23)cc1	TRPV1 ag inconclusive, D1 antag -34
Cc1cccc(Cl)c1OCCN1CCCC1	D1 antag -41
Cc1ccc(CNC(=O)c2nn(-c3ccc(Cl)cc3)nc2CO)cc1	none (no result: TRPV1 potentiator, TRPV1 ag)
CCOc1ccccc1NC(=O)CC1C(=O)NCCN1C(=O)c1ccc(F)cc1 (stereo not given)	none (no result: TRPV1 potentiator, TRPV1 ag)
CCOc1ccc(C(=O)Nc2cccc3ncccc23)cc1Cl	D1 antag -30
COc1ccc(CNC(=O)COCc2cc(-c3cccs3)on2)cc1	none (no result: TRPV1 potentiator, TRPV1 ag)
O=C1C=C(c2ccc(-c3ccccc3)cc2)C[C@@H](c2ccc(Cl)cc2)C1	D1 antag -36
COc1ccc(-c2nc(-c3ccc(Br)o3)no2)cc1OC	none
CCNc1nc2c(c(=O)[nH]c(=O)n2C)n1CC(O)COc1ccc(Cl)cc1Cl (stereo not given)	none (no result: TRPV1 potentiator, TRPV1 ag)
COc1ccc2c(Cl)c(C(=O)N/N=C3\CCCC(=O)C3)sc2c1	D1 agonist 44
CC(=O)Nc1ccc(C(=O)/C=C/c2ccco2)cc1	D1 antag -77
CCc1ccc(NC(=O)CC2C(=O)N(c3ccc(F)cc3)C(=O)N2Cc2ccc(F)cc2)cc1 (stereo not given)	D1 antag -31 (no result: TRPV1 potentiator, TRPV1 ag)
COc1ccc(C)cc1NC(=O)COc1cc(=O)n(C)c2ccccc12	none (no result: TRPV1 potentiator, TRPV1 ag)
COc1cc(C(=O)Nc2nonc2-c2ccc(C)c(C)c2)cc(OC)c1OC	none (no result: TRPV1 potentiator, TRPV1 ag)

From PubChem
